# Assay outcomes: PubChem, The Scripps Research Institute Molecular Screening Center
# CHRM1 agonist: activates human CHRM1 receptor | CHO-K1 hM1, Fluo-8 calcium fluorescence, agonist mode; 0% DMSO, 100% acetylcholine EC100 | activation, % at 3 µM | hit rate 0.33% among 360,000 | AID 588814;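 active = activation above the run's mean compound activation plus 3 SD, cut at about 16% in these data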;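 note: peak over basal fluorescence ratio within a 140 s kinetic read after compound addition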
# Target sequence (P11229 whole entry, looked up): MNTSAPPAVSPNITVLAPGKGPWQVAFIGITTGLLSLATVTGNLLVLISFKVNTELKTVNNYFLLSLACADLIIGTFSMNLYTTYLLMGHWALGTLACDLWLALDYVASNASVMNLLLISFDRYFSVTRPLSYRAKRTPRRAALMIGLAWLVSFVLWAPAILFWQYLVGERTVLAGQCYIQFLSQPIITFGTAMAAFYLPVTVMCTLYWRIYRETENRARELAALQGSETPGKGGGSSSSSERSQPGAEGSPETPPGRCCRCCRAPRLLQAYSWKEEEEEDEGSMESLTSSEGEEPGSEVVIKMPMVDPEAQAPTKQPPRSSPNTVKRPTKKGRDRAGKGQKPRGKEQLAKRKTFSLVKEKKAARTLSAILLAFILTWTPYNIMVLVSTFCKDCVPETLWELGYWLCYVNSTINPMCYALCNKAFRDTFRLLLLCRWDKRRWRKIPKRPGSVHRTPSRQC
# CHRM1 PAM: potentiates human M1 receptor response to acetylcholine; P11229; CHO-K1 hM1, Fluo-8 calcium fluorescence, ACh EC20; 0% = ACh EC20, 100% = maximal ACh; activation, % at 3 µM; hit rate 0.088% among 360,000; AID 588819; in the data active = activation above about 19%, passing the limit was not always enough
# CHRM1 antagonist: blocks human M1 muscarinic receptor. P11229. CHO-K1 hM1, Fluo-8 calcium fluorescence, ACh EC80 antagonist. inhibition, % at 3 µM. hit rate 1.3% among 360,000;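 active = percent inhibition above its own plate's cutoff, namely the mean of that plate's compound wells plus 3 SD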;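 note: peak over basal fluorescence ratio during 140 s after agonist addition; 0% = ACh EC80 plus DMSO and 100% = DMSO alone without agonist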
# M1 PAM parental: M1 PAM counterscreen hit in parental CHO-K1 cells; ATP EC20, Fluo-8 calcium fluorescence; 0% at ATP EC20, 100% at ATP max; activation, % at 3 µM; hit rate 0.02% among 360,000;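 active = activation above the run cutoff, the mean activation of all test compounds plus 3 SD, cut at about 40% in these data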;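 note: peak over basal fluorescence ratio in a 140 s read after ATP addition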
# CHO-K1 Ca ag: nonselective activator or artifact in parental CHO-K1 cells; Fluo-8 calcium fluorescence; scaled to maximal ATP response, vehicle zero; activation, % at 3 µM; hit rate 0.48% among 360,000; in the data active = activation above about 15%;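 note: untransfected CHO-K1 host cells lacking M1 receptor as counterscreen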
# CHO-K1 Ca antag: counter-screen for M1 antagonists: effect in parental CHO-K1 cells; ATP-induced calcium, Fluo-8 fluorescence; inhibition, % at 3 µM; hit rate 0.6% among 360,000;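 active = inhibition above a per-plate cutoff, the plate's mean sample inhibition plus 3 SD, cut at about 24% in these data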;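 note: 0% = DMSO plus EC80 ATP and 100% = DMSO alone without ATP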
# * marks the source's active call; other numbers are inactive results. Sampled rows, rich in hits. Any-hit rate of the full collection: about 2.3%.
SMILES,CHRM1 agonist,CHRM1 PAM,CHRM1 antagonist,M1 PAM parental,CHO-K1 Ca ag,CHO-K1 Ca antag
COC(=O)c1[nH]c2ccccc2c1NC(=O)CN1CCCCCC1,-3.2,-1.0,7.2,15.2,0.9,-8.1
COc1ccc(NC(=O)CSc2cc(C(=O)c3nccn3C)c3ccccc3n2)cc1,-3.8,-0.8,3.9,17.8,5.8,-6.0
CCN1CCc2nc(NC(=O)c3ccccc3)sc2C1,-4.7,2.3,3.8,-2.4,0.0,2.4
O=C(CC1SC(=Nc2ccccc2)N(CCCO)C1=O)Nc1ccc(Cl)cc1 (stereo not given),1.4,-9.8,30.4*,7.9,6.7,8.3
C=C1C(=O)[C@]23C[C@H]1CCC2[C@@]1(C)C(C[C@@H]3O)[C@](C)(C(=O)OC)CC[C@@H]1OC(C)=O (stereo not given in full),-5.8,-23.5,52.0*,-0.4,6.2,29.3*
OC(C#CCN1CCCC1)(c1ccccc1)c1cccc(F)c1 (stereo not given),-14.9,-28.1,100.8*,5.5,0.0,1.2
O=c1[nH]c(/C=C\c2cccc(Cl)c2)nc(O)c1[N+](=O)[O-],-2.0,-0.4,-5.0,-9.9,-0.6,9.2
c1ccc(-c2ccccc2OCCOCCN2CCCCC2)cc1,-8.5,-13.8,18.8,15.8,1.3,-5.8
O=C(CN1CCCC1)N1c2ccccc2Sc2ccc(Cl)cc21,-9.7,-28.8,99.1*,19.2,1.2,-13.2
CCC1(c2ccc(F)cc2)NC(=O)N(CC(=O)N2c3ccccc3CC2C)C1=O (stereo not given),26.9*,-1.1,5.6,13.9,12.3,-18.8
CCc1nnc(NC(=O)CCC(=O)N2CCCC2)s1,-3.4,2.1,-2.6,15.5,0.1,-2.4
CC1CCN(CC(=O)N2CCN(c3ccccc3)CC2)CC1,-8.4,-7.1,-0.6,11.0,0.1,-4.6
O=C(COC(=O)c1cnccn1)Nc1cc(S(=O)(=O)N2CCOCC2)ccc1Cl,-3.7,-2.2,-6.5,-9.7,0.1,6.2
Fc1ccccc1C1c2[nH]c3ccccc3c2CCN1Cc1cccn1-c1ncccn1 (stereo not given),-8.4,-14.7,13.0,-0.5,4.0,7.4
O=C(N/N=C/c1cccnc1)/C(=C\c1cccs1)NC(=O)c1ccccc1,-3.5,-1.4,4.8,16.8,18.8*,-0.9
O=C1NCCN1CCNc1nc(NCc2ccccc2)nc2ccsc12,47.1*,-32.6,69.5*,-12.7,32.2*,27.3*
c1ccc(CNc2nc(NCCc3ccncc3)c3sccc3n2)cc1,99.2*,-30.9,91.4*,-14.3,93.1*,99.0*
CN(C)CCC=C1c2ccccc2C=Cc2ccccc21,-6.0,-25.4,98.1*,34.3,3.8,-20.4
O=C(Nc1ccnn1C1CCN(Cc2ccccc2OC(F)F)CC1)c1cccnc1,-13.7,-9.9,10.5,-15.1,0.1,-4.2
O=C(/C=C/c1cccs1)Nc1nccs1,-3.1,11.0,-12.6,8.9,0.2,-11.3
CCOc1ccc(CNS(=O)(=O)c2cc(-c3cc(C)no3)ccc2OC)cc1OC,-1.1,15.4,-15.7,9.7,2.2,-11.1
CC(C)(CNC(=O)c1cccc(S(=O)(=O)Nc2ccc(SC(F)F)cc2)c1)N1CCOCC1,0.8,-15.0,34.9*,-16.5,0.7,9.4
O=C(N/N=C/c1ccc(O)cc1O)c1ccc(CN2C(=O)c3cccc4cccc2c34)cc1,16.4*,-4.1,2.2,4.5,0.1,10.4
C[C@H]1CN([C@@H](C)CO)C(=O)CCCn2nncc2CO[C@@H]1CN(C)C(=O)c1ccc2ccn(C)c2c1,-4.1,-2.3,7.4,-5.1,0.3,3.5
CC(O)(C#CCN1CCCC1)c1ccccc1 (stereo not given),-8.8,-21.4,41.0*,19.6,7.6,-9.8
SMILES,CHRM1 agonist,CHRM1 PAM,CHRM1 antagonist,M1 PAM parental,CHO-K1 Ca ag,CHO-K1 Ca antag
CNCCOc1ccccc1-c1ccccc1,-6.0,-4.4,3.6,11.3,0.5,-12.3
CCOC(=O)C1CCCN(C(=O)c2ccc(S(=O)(=O)N3CCCC3)cc2)C1 (stereo not given),-2.6,-16.1,38.8*,-2.7,0.5,-1.9
CCn1nc(C)c(CNC(=O)Nc2ccccc2C(=O)OC)c1C,0.0,4.6,14.3,10.4,1.1,-8.8
COc1cc(SC)ccc1C(=O)N1CCc2ccccc21,-4.6,5.8,-11.4,15.9,0.8,-7.9
CN(C)C(CNC(C(=O)Nc1ccc(F)cc1)c1ccccc1)c1ccccc1 (stereo not given),-7.3,-31.5,83.9*,9.2,4.1,-15.0
O=C(N/N=C/c1ccccc1C(=O)O)C(=O)N1CCCCC1,-6.1,14.2,-6.1,27.3,18.7*,-4.2
O=C(CCl)Nc1cccc2ncccc12,-4.0,8.7,-11.3,18.0,0.6,-16.4
CC(C)N=C1SC(CC(=O)Nc2ccccc2)C(=O)N1C(C)C (stereo not given),-0.9,-16.4,26.5*,-7.7,5.3,12.3
Nc1nc(NCc2ccccc2)nc(NCc2ccccc2)c1[N+](=O)[O-],-2.9,11.2,-7.8,24.2,-0.2,-4.7
Cc1ccc(S(=O)(=O)NC(C)(C)CN2CCC(Cc3ccccc3)CC2)cc1,-3.8,-15.0,16.3,5.8,5.4,-4.3
O=C(c1cc(COc2cccc(C(F)(F)F)c2)on1)N1CCC(Oc2cccnc2)CC1,1.6,-13.7,37.2*,-24.8,13.7,24.2*
Cc1ccc(-c2noc(CNS(=O)(=O)c3ccccc3)n2)cc1,-3.9,-3.3,5.8,-7.7,1.1,-2.5
O=C1NC(c2ccc(F)cc2)Oc2ccccc21 (stereo not given),-1.8,1.4,-1.2,-5.1,1.2,-7.2
COc1ccc(C2C=C(c3ccc(Br)cc3)Nc3nc(N4C(=O)CCC4=O)nn32)cc1 (stereo not given),-1.1,-1.1,9.3,-7.3,-0.4,32.8*
CC(=O)N1CCc2ccc(S(=O)(=O)N3CCc4ccccc43)cc21,-3.2,-19.6,34.9*,-17.2,10.4,12.7
O=C1c2ccccc2NC(c2ccc(O)c(O)c2)N1c1ccccc1Cl (stereo not given),-3.9,3.3,-4.9,-3.4,-0.1,-3.4
CCCN(CC(=O)Nc1ccccc1C)C(=O)c1cccc(S(=O)(=O)N2CCc3ccccc3C2)c1,0.3,-13.8,35.0*,-14.5,13.0,15.7
COCCNC(=O)CCc1nnc(C2(c3ccc(Cl)cc3)CCC2)o1,-7.3,8.3,1.2,4.2,15.8*,10.8
